Bioassay records as filed in PubChem BioAssay.
SMN2 splice up: SMN2 splice variant enhancement; HEK293 SMN2-luciferase splicing reporter, luminescence, 30-36 h; Potency, µM (series often up to 46.1 µM), without a hit: at the top dose activity change, positive = activation, actives largely listed as activators; 2.8% of 210,000 active; AID 1458; further: % of control where 0% means no effect; nearly all actives have a fitted effect of over 55% in size
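HEK293 cells carry an SMN2 minigene-luciferase reporter in which exon 7 inclusion puts luciferase in frame. Cells were seeded at 2000 cells/well, attached for 10-12 hours, then exposed to compounds for 30-36 hours at 37C before ONE-Glo luminescence.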
Rab9 prom act: activators of Rab9 promoter; Huh7 Rab9 promoter-luciferase reporter, luminescence, 24 h; 2.8% of 320,000 active; Potency, µM (highest dose often 9.22 µM), without a hit: at the highest dose activation, negative = inhibition, actives largely listed as activators; further: % of control where 0% means no effect; nearly all actives have a fitted effect of over 60% in size
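Rab9 promoter-driven luciferase in stably transfected Huh7 cells; 1500 cells/well rested 2 h, exposed to compound in DMSO for 24 h at 37 °C, 5% CO2. Luminescence read 10 min after adding luciferase reagent at ambient temperature.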
ELG1 genotoxic: genotoxicity induction in ELG1-luciferase HEK293T cells | HEK293T ELG1-luciferase reporter, luminescence, 16 h | Potency, µM (doses to about 46 µM), for the others: at the top dose activity change, positive = activation, most hits filed as activators | 1.3% of 330,000 active; further: % of control where 0% means no effect; nearly all actives have a fitted effect of over 60% in size
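HEK293T cells expressing luciferase-tagged ELG1 were exposed to compound or DMSO vehicle for 16 hr at 37 °C and 5% CO2. Luciferase activity was then measured with ONE-Glo after 30 min at room temperature.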
KinaseGlo FLuc: Kinase-Glo luciferase inhibition (counter-screen) | 0.28% of 200,000 active | Kinase-Glo luciferase, ATP luminescence, 8 min | Q27757 | Potency, µM (top dose mostly 38.3 µM), for the others: at the top dose activity change, negative = inhibition, hits mostly inhibitors; further: on the % scale 0 is the no-effect control and ±100 the full control effect; nearly all actives have a fitted effect of over 60% in size
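Recombinant Kinase-Glo luciferase, 10 uM ATP (linear range), luciferin; imidazole pH 7.2 / KCl / MgCl2 / Tween / BSA buffer; 8 min RT; luminescence.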
FLuc modulator: firefly luciferase modulation, counter-screen for miR-21 project; Potency, µM (series often up to 57.5 µM), for the others: at the top dose activity change, negative = inhibition, most hits filed as inhibitors; purified FLuc, Km substrates, luminescence inhibition; 6.9% of 360,000 active;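 further: plate controls were vehicle for no effect and reference inhibitor for full effect; nearly all actives have a fitted effect of over 55% in size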
Target sequence (P08659 whole entry, looked up): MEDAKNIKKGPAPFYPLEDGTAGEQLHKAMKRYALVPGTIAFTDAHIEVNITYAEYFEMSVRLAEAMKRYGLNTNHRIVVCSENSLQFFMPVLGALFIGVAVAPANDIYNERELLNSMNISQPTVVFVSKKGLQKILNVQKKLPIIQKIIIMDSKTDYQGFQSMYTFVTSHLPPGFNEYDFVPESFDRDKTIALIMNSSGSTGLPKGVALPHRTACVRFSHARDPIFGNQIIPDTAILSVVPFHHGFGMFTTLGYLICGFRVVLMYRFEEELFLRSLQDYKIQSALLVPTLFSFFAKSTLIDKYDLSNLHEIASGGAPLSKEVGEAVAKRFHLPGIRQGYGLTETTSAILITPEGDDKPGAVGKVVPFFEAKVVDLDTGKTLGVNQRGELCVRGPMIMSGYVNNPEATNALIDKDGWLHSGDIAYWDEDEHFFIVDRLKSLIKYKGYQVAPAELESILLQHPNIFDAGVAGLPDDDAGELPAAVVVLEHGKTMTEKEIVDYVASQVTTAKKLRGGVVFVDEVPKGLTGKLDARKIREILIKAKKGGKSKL
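Purified P. pyralis luciferase (10nM final) with 10uM D-luciferin and 10uM ATP (Km levels) in 50mM Tris acetate pH 7.5, 10mM Mg acetate, 0.01% Tween-20, 0.05% BSA; qHTS 6-point titration, ~60 µM downward; luminescence read.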
NPC1 prom act: activates the NPC1 promoter | Huh7 NPC1 promoter luciferase reporter, 24 h | AID 485313 | Potency, µM (series often up to 9.22 µM), for the others: at the top dose activation, actives largely listed as activators | 2.4% of 320,000 active; further: % of control where 0% means no effect; nearly all actives have a fitted effect of over 60% in size
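Compounds in DMSO were transferred onto Huh7 NPC1-luciferase reporter cells pre-incubated 2 h; after 24 h at 37 °C, Amplite reagent was dispensed and luminescence recorded 10 min later.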
* marks the source's active call; other numbers are inactive results; ? = inconclusive; · = no result shown; [ ] = another dose, or the depositor's remark. Hits are enriched below; roughly 7.5% of the tested compounds scored in any of these assays. The call rests on the fitted dose curve; in most records, active means well fitted curve in the direction sought with a large enough effect; inconclusive means small, poorly fitted or top-dose-only effect, or another doubt; inactive means no such curve, though single readings can be large; an effect the other way counts as inactive or inconclusive. Potency means the concentration at half of the fitted maximal effect.

SMILES | SMN2 splice up | Rab9 prom act | ELG1 genotoxic | KinaseGlo FLuc | FLuc modulator | NPC1 prom act
CC1CN(Cc2ccccc2)C(C)CC1O (configuration not stated) | · | -4% | 1% | -5% | 0% | -5%
COc1cccc(NC(=O)Cn2c(=O)n(Cc3ccco3)c(=O)c3cc(OC)c(OC)cc32)c1 | -2% | · | · | · | -7% | ·
Cc1cc(C)cc(C(=O)N(C)[C@H](Cc2ccc(-c3ccccc3)cc2)C(=O)N[C@@H](Cc2c[nH]c3ccccc23)C(=O)O)c1 | · | · | · | 1% | · | ·
NC(=O)c1ccsc1NC(=O)c1ccc2c(c1)CCCC2 | 1.6µM* | ? | 2.6µM* | ? | 0.6µM* | ?
Cc1noc(C)c1COc1cccc(C(=O)Nc2ccc3c(c2)OCO3)c1 | 26% | 17% | 25% | -8% | ? | 5%
CC(C)(C)OC(=O)NN1CC(=O)N2[C@@H](Cc3c([nH]c4ccccc34)C2(C)C)C1=O | · | 4% | -7% | · | 1% | 3%
COc1ccc(CNC(=O)COC(=O)CO/N=C(\C)c2ccc3c(c2)OCO3)cc1 | · | -6% | -3% | · | -1% | 0%
CCCN(C(=S)Nc1ccccc1)C1CCS(=O)(=O)C1 (configuration not stated) | -29% | 0% | 2% | -1% | 6% | 1%
O=C(CSc1ccccn1)Nc1ccc(NC(=O)CSc2ccccn2)cc1 | -1% | 0% | 2% | -2% | -9% | -5%
COc1cc(OC)c(/C=N/n2c(C)nnc2C)c(OC)c1 | 5% | 1% | 1% | -3% | 0% | 1%
Cc1oc(-c2ccccc2)nc1C(=O)O | · | -1% | 0% | -2% | -7% | -1%
COc1cccc(/C=N/NC(=O)c2cc3c(OC)c(OC)ccc3[nH]2)c1OC | ? | -12% | 4% | 0% | 11µM* | -16%
Cc1ccc(C2Nc3ccccc3-c3nc4ccccc4n32)o1 (configuration not stated) | 11µM* | ? | ? | -7% | 11µM* | ?
Cc1ccc(NC(=O)CCNS(=O)(=O)c2ccc3c(c2)CCCC(=O)N3)cc1 | · | · | · | · | -6% | ·
CCOc1ccc(-c2nc(CCl)cs2)cc1OC | -10% | 8% | ? | 0% | 17µM* | 10%
Cc1cccc(Nc2nc(-c3cccs3)cs2)n1 | 1.4µM* | 2.5µM* | ? | -24% | 2.1µM* | ?
CCc1nc(-c2ccccc2O)n(-c2ccccc2)n1 | -16% | -8% | 0% | 2% | 0% | -3%
Cc1ccn2cc(-c3cccc(NS(C)(=O)=O)c3)nc2c1 | · | 2.5µM* | ? | -17% | 6.7µM* | 3.2µM*
CN(C)S(=O)(=O)c1cccc(NC(=O)c2n[nH]c(=O)c3ccccc23)c1 | -2% | -4% | -5% | -2% | -12% | -1%
COc1ccccc1C1=NN(C(=O)c2ccccc2)C(c2ccc(Br)cc2)C1 (configuration not stated) | · | 0% | 0% | · | -9% | 0%
N/C(=N\OCc1ccc([N+](=O)[O-])cc1)c1ccccn1 | 0.79µM* | ? | 0.082µM* | 10µM* | 0.38µM* | ?
CCOC(=O)N/N=C1\CCc2ccccc21 | 16µM* | 29% | ? | -14% | ? | 26%
Cc1ccccc1Nc1c(-c2ccc(N3CCOCC3)cc2)nc2ccc(Cl)cn12 | 4% | · | · | · | 2.4µM* | ·
COc1cccc(COc2cc3ccccc3nc2C)c1 | -14% | -28% | 0% | -3% | 19µM* | -10%
Cc1cccc(Nc2nc(-c3ccccc3)c3cc(C)ccc3n2)c1 | 6% | · | · | · | 2% | ·
SMILES | SMN2 splice up | Rab9 prom act | ELG1 genotoxic | KinaseGlo FLuc | FLuc modulator | NPC1 prom act
O=C(Nc1ccc(C(=O)N2CCCCC2)cc1)c1cccs1 | · | 13% | ? | · | ? | 14%
COc1ccc(-c2noc(CN(C)C3CCOCC3)n2)cc1 | · | 2% | 9% | 2% | 1% | 1%
CC(C)c1c(O)ccc2c1CCC1C(C)(C)CCC[C@@]21C (some centres not stated) | -24% | · | · | -7% | · | ·
Clc1cc(NCc2cccs2)ccc1N1CCOCC1 | ? | ? | 18µM* | 2% | ? | ?
Cn1c(SCc2ccc(F)cc2)nnc1-c1ccccn1 | ? | 2.2µM* | ? | -3% | ? | 4.5µM*
CCCn1c(=O)c2[nH]c(-c3ccc(OCC(=O)Nc4ccc(C#N)cc4)cc3)nc2n(CCC)c1=O | -4% | 9% | -25% | -4% | ? | 3%
CCn1c(SCC(=O)Nc2c(C)cccc2C)nnc1-c1nonc1NC(C)=O | · | · | · | · | -1% | ·
O=C(Nc1cccc(Cl)c1)c1cc2c(=O)[nH]c3ccccc3c2s1 | 8% | · | · | · | ? | ·
COc1ccc(C2CC(=O)N(Cc3ccc(F)cc3)c3ccccc3S2)cc1OC (configuration not stated) | -42% | · | · | · | 0% | ·
COc1ccc(N2CCN(C(=O)c3cc(-c4cccs4)nc4ccccc34)CC2)cc1 | -11% | -1% | -14% | 4% | ? | 1%
CC12CN(C(=O)c3ccccc3Br)CC(C)(CN(C(=O)c3ccccc3Br)C1)C2=O | · | -1% | -6% | · | -2% | -1%
CC(C)(O)C#Cc1ccc(C(=O)NCCC(=O)O)s1 | 7% | -6% | 1% | 0% | 8% | 0%
Cn1c(-c2ccccc2)cc2c3no[n+]([O-])c3ccc21 | -80% | -28% | 5% | 4% | 13µM* | ?
Oc1ccccc1/C=N/NC1=NCCCCC1 | 13µM* | 2.2µM* | ? | 3% | 13µM* | 1.4µM*
Cc1nc2c(-c3ccccc3)c(C)nn2c(C)c1CCC(=O)NCc1ccc(F)cc1 | -9% | · | · | · | -1% | ·
Cc1cc(C)c2nc3s/c(=C/c4ccccc4)c(=O)n3c2c1 | -2% | 1.3µM* | 3% | -1% | ? | ?
CCOC(=O)c1sc(=NC(=O)c2cccc(OC)c2)n(C)c1C | · | 1.6µM* | 15% | · | ? | 3.5µM*
COc1cccc(C(=O)COC(=O)c2cccs2)c1 | · | 5% | ? | · | 0.48µM* | ?
O=c1cnn([C@@H]2O[C@H](CO)[C@@H](O)[C@H]2O)c(=O)[nH]1 | 2µM* | 1% | -12% | -3% | 3% | -6%
Cc1c(C)c2ccc(OCC(=O)Nc3nccs3)cc2oc1=O | · | 0.5µM* | 1µM* | · | 0.95µM* | 0.28µM*
O=C(Nc1ccc(-c2cn3ccsc3n2)cc1)C1COc2ccccc2O1 (configuration not stated) | 9% | 3.2µM* | -1% | -3% | 27µM* | ?
CCn1cc(C(=O)NC(C)c2ccccc2)c(=O)c2cc(S(=O)(=O)N3CCc4ccccc4C3)ccc21 (configuration not stated) | 17% | · | · | · | -2% | ·
Cn1cccc1C(=O)C(=O)Nc1ccccc1 | 13µM* | 0.63µM* | ? | 13µM* | 5.4µM* | 0.56µM*
